Hit rate of the full screen: of about 48,000 compounds, about 13,000 (27%) showed an effect of 50% or more. This is one part of the list.
These molecules were tested on Wolbachia pipientis (assay: Anti-Wolbachia Cell-Based Screen). Conditions: 5 µM.
Assay type: functional
Design: scale not given: in the data most compounds retested in dose-response had high values

SMILES | Percent Effect [%]
Cc1nnc(CN2CCN(CC(O)c3cccc(F)c3)CC2)n1C (stereo not given) | 8.346
O=C(NCc1ccc(Cl)s1)c1cc(CN2CCCC(O)C2)on1 (stereo not given) | 3.439
O=C(Nc1ccccc1F)N(CCO)Cc1ccsc1 | -6.968
CNC(=O)C1CCCCN1C(=O)c1cn(CCOC)c2ccccc12 (stereo not given) | -5.579
CN(Cc1nccn1C)C(=O)C1COCC(=O)N1Cc1ccccc1 (stereo not given) | -8.994
CCc1c(O)nc(SCC(=O)N(CC)CC)n(C(C)CC)c1=O (stereo not given) | -0.2531
CSc1nccc(N2CCN(C)C3(CCC(=O)N(CC4CC4)CC3)C2)n1 (stereo not given) | -14.1
CC(C(=O)N1CCc2sccc2C1)N1CCC(N2CCCC2)CC1 (stereo not given) | -24.52
O=C(NC1CC1)N1Cc2[nH]nc(COc3cccnc3)c2C1.O=C(O)C(F)(F)F | -0.5105
O=C(Nc1ccc2c(c1)OCO2)N1CCN(CCn2cccn2)CC1 | 14.77
Cc1cc(-c2cnc(N3CCCC3)nc2-c2ccc(C)s2)on1 | 81.04
Cc1cccc(CN2CCO[C@@H]3CC(COc4ccccn4)C[C@H]32)n1.O=C(O)C(F)(F)F.O=C(O)C(F)(F)F (stereo not given in full) | 94.81
COCCOc1ccccc1C(=O)N(C)Cc1ncc(C)c(OC)c1C | -3.129
O=C(c1cc(-n2cccn2)ccc1Cl)N1CCCC(N2CCCC2)C1 (stereo not given) | 114.1
Cc1cnn(CC2CCCN2C(=O)c2cccc(-n3cnnn3)c2)c1 (stereo not given) | -8.957
O=C(NC1CCCN(c2ccc(OC(F)F)cc2)C1)c1cnccn1 (stereo not given) | -2.478
CN1CCN(C(=O)C2CC=CC2)c2ccccc21 | -33.89
CN(C(=O)c1cccc2[nH]ncc12)C1CCN(c2ccccn2)CC1 | -1.361
COc1cccc(CN(C)C(=O)c2csc(-c3nnc[nH]3)n2)c1 | 94.98
COc1ccc(N2CCOCC3(CCCN(c4cnccn4)C3)C2)cc1 (stereo not given) | -9.239
Cc1cc(N(Cc2cccnc2)C2CC2)n2nc(C(F)(F)F)nc2n1 | 19.73
CC(C)CN1C[C@@H]2C(=O)NC3(CCN(C(=O)c4cccnc4)CC3)[C@@H]2C1 | 1.9
Cc1ccc(CN(C)C(=O)CNC(=O)N2CCc3ccccc3C2)o1 | 79.51
COc1cc(C(F)(F)F)sc1C(=O)O | 103.8
Cc1ccc(CC(=O)N2CSCC2C(=O)N(C)Cc2ccco2)o1 (stereo not given) | 8.524
Cc1cnn(C2CCCN(C(=O)CCNS(C)(=O)=O)C2)c1 (stereo not given) | 109.1
CNC(=O)CS(=O)(=O)C1CCN(S(=O)(=O)c2cccc(C(C)=O)c2)CC1 | -4.98
Cc1cccc(C2CCCN2C(=O)CCS(C)(=O)=O)c1C (stereo not given) | -5.02

SMILES | Percent Effect [%]
CS(=O)(=O)N1CCc2ccc(=O)n(CC3CCOCC3)c2CC1 | -13.75
CC(Cc1ccc2c(c1)OCO2)c1cn(CCN2CCCC2)nn1 (stereo not given) | 21.75
COCCN1CCC2(CCCN(Cc3ccoc3)C2)C1=O.O=C(O)C(F)(F)F (stereo not given) | 89.97
CCc1ncncc1C(=O)Nc1ccc2ccn(CCN(C)C)c2c1 | -10.28
COc1ccc(CNCCc2ccn(-c3ccccc3)n2)cc1O | 7.82
O=C(Nc1c(F)cccc1Oc1ccccc1)C1CCS(=O)(=O)C1 (stereo not given) | 2.058
O=C(O)C(F)(F)F.O=C(O)C(F)(F)F.c1cncc(-c2ncnc3c2CCN(Cc2ccsc2)CC3)c1 | 91.57
COCCN1CC[C@@H](O)[C@@H]1Cc1ccccc1.O=C(O)C(F)(F)F | 8.923
Cn1cc(CNCCc2cccnc2)c(-c2cccnc2)n1 | 4.12
Cc1cccc(C(=O)NC(CN2CCCC2=O)c2ccccc2)n1 (stereo not given) | -6.295
O=S1(=O)NCC2(CCN(Cc3ccncc3)CC2)Oc2ncccc21 | 130.7
CN(C)Cc1nc(C(C)(C)NC(=O)c2ccnn2C)no1 | 0.5486
COc1ccc(OCCNC(=O)c2ccc3c(=O)[nH][nH]c(=O)c3c2)cc1 | 4.909
Cn1ncc2c1C(COCC1CC1)CN(Cc1ccco1)C2 (stereo not given) | -0.8913
COc1ccccc1OCc1cc(C(=O)N2CCS(=O)(=O)CC2)n[nH]1 | -14.83
Cc1ccsc1[C@@H]1CCN(C(=O)CCc2cc(O)no2)C[C@H]1O | 2.962
Cc1nc(C(C)(C)NC(=O)Nc2ccccc2)no1 | -20.84
CN(CC1(CO)CCC1)C(=O)C1CCC(=O)N(Cc2ccc(Cl)cc2)C1 (stereo not given) | 0.1062
COC(=O)CC1CCN(C(=O)c2ccc(-n3nnnc3C)cc2)CC1 | 129.7
Cc1ccccc1CC1(CO)CCCN(c2ncnc3sccc23)C1 (stereo not given) | 23.07
Cn1cc(Cl)cc1C(=O)N1CCC2(CCCN(CC3CC3)C2=O)C1 (stereo not given) | -20.81
O=C(O)C(F)(F)F.O=C(c1ccoc1)N1CCOC2(COCCN(CC3CC3)C2)C1 (stereo not given) | 89.02
OCCC1CN(c2nc(-c3ccncc3)nc3c2CCNCC3)CCO1 (stereo not given) | -20.05
CC(C)c1cc(N[C@H](C(N)=O)C(C)C)n2nccc2n1 | -22.97
Cc1cc(N(C)Cc2snnc2C)nc(-c2cccnc2)n1 | 5.151
COc1ccc([C@@H]2CN(C(=O)CCCc3cn[nH]c3)C[C@H]2N(C)C)cc1 | -10.76
COc1ncnc2c1CCN(c1cccc(F)c1)CC2 | 16.21

— ChEMBL document CHEMBL3988442, “University of Dundee, Small-Polar-MMV Screening Library” (2021)
